In ChEMBL document CHEMBL4296182, “CO-ADD screening of NIH NCI Diversity Set V”:
For part of these data: Results with a measured potency or affinity are listed apart.

Columns and labels:
Staphylococcus aureus = experiment: Antibacterial activity against Staphylococcus aureus MRSA ATCC 43300 (CO-ADD:GP_020); MIC in CAMBH media using NBS plates, by Resazurin F(560/590); format: functional; conditions: Concentration 20 uM, ASSAY_TEST Inhibition of Bacterial Growth, detection method Resazurin, Fluorescence (ex560/em590), MEDIA CAMHB, plate type 384well, CORNING #3640, time 18 hr
Acinetobacter baumannii = experiment: Antibacterial activity against Acinetobacter baumannii ATCC 19606 (CO-ADD:GN_034); MIC in CAMBH media using NBS plates, by Resazurin F(560/590); format: functional; conditions: Concentration 20 uM, ASSAY_TEST Inhibition of Bacterial Growth, detection method Resazurin, Fluorescence (ex560/em590), MEDIA CAMHB, plate type 384well, CORNING #3640, time 18 hr
Escherichia coli = experiment: Antibacterial activity against Escherichia coli ATCC 25922 (CO-ADD:GN_001); MIC in CAMBH media using NBS plates, by Resazurin F(560/590); format: functional; conditions: Concentration 20 uM, ASSAY_TEST Inhibition of Bacterial Growth, detection method Resazurin, Fluorescence (ex560/em590), MEDIA CAMHB, plate type 384well, CORNING #3640, time 18 hr
Klebsiella pneumoniae = conditions: Concentration 20 uM; ASSAY_TEST Inhibition of Bacterial Growth; detection method Absorption (OD600); MEDIA CAMHB; plate type 384well; NBS; CORNING #3640; time 18 hr
Candida albicans = conditions: 20 µM
Cryptococcus neoformans = conditions: Concentration 20 uM; ASSAY_TEST Inhibition of Fungal Growth; detection method Resazurin; Absorption (OD600-OD570); plate type 384well; NBS; CORNING #3640

Compound	Inhibition (Staphylococcus aureus) [%]	Inhibition (Acinetobacter baumannii) [%]	Inhibition (Escherichia coli) [%]	Inhibition (Klebsiella pneumoniae) [%]	Inhibition (Candida albicans) [%]	Inhibition (Cryptococcus neoformans) [%]
CC1(C)N=C(N)N=C(N)N1c1cccc(CN)c1.CCS(=O)(=O)O	8.6	-6.92	11.68	13.8	2.57	-7.41
CCOC(=O)c1cnc(SCC)nc1O	11.19	-12.25	0.66	10.25	0.68	-8.17
CCOC(=O)C(C)c1c(C(=O)c2ccc(C)nc2)c2ccccc2n1C (centres undefined)	10.11	9.14	-0.3	16.34	0.68	-10.08
CCC(CNc1cc(OC)cc2cccnc12)NC1CCCCC1 (centres undefined)	4.02	11.06	4.95	14.97	-0.36	-7.8
OCCCCc1nccc2c1[nH]c1ccccc12	-6.35	-7.04	-1.94	-0.62	2.78	-8.33
NS(=O)(=O)c1ccc(Nc2ccccc2)c([N+](=O)[O-])c1	4.64	12.63	-4.87	9.32	7.16	-1
CN(C)c1ccc(/C=C(\C#N)C(=O)c2ccccc2)cc1	3.86	-12.37	8.74	11.84	4.91	-12.58
Cc1ccc(CC#N)c(-c2c(CC#N)ccc(C)c2C)c1C	10.31	-9.1	13.28	6.29	3.94	-13.71
CC(=O)Nc1ccc(OC(=O)Oc2ccc(NC(C)=O)cc2)cc1	37.09	-4.35	7.78	22.87	5.36	-3.28
CCCn1cnc2c(Sc3c([N+](=O)[O-])ncn3C)nc(N)nc21	-2.1	-3.75	6.82	9.05	1.1	-2.37
Nc1c(Cl)cc(S(N)(=O)=O)cc1S(N)(=O)=O	4.27	9.37	1.27	26.17	17.5	-1.7
CC(=O)CC[N+](C)(C)C.[I-]	1.22	-9.05	1.86	4.32	4.03	-9.72
Nc1ccccc1-c1nc2cnccc2[nH]1	12.51	-12.24	9.24	2.75	-2.69	-6.41
CCN(CC)Cc1cc2[nH]c3c4ccc(Cl)cc4ncc3c2cc1OC	9.09	18.93	-2.05	30.45	-0.29	-5.75
O=C1OC(Cc2ccccc2)C(c2ccccc2)C1=O (centres undefined)	9.75	11.9	6.23	14.26	6.87	-15.19
O=S(=O)(O)c1ccc(/N=N/c2ccccc2)cc1	-3.11	7.18	5.47	7.84	2.54	-15.64
CCOC(=O)Nc1ccc2nc(N3CCCCCC3)sc2c1	14.81	14.56	8.66	9.37	0.84	-12.19
O=C(Nc1ccc(Nc2ccncc2)cc1)c1ccc([N+](=O)[O-])cc1	-5.06	12.27	7.64	10.28	3.08	-7.15
O=C(O)c1cncc(Br)c1	13.85	-13.95	3.81	4.04	6.23	-7.23
O=C(O)/C(=C/c1ccccc1)c1ccccc1	7.86	-10.93	11.66	8.35	8.14	-16.02
CC(=O)OCc1cc(-c2nc3ccccc3nc2O)nn1-c1ccc(Cl)cc1	8.25	12.91	-18.97	4.82	4.91	44.96
CSc1cccc(NC(=O)Nc2nc3c(C)cccc3s2)c1	-3.9	2.69	8.83	7.86	-0.92	-2.59
NNC(=O)c1nnsc1-c1csnn1	-28.09	0.78	-18.51	1.34	13.6	15.04
CCOC(=O)CC(=O)NC(C)(C)CCCCC(C)(C)NC(=O)CC(=O)OCC	-5.26	-12.04	17.83	13.05	-0.86	-4.13
C=C(C)C/N=C/C1(C)CCC(C)=CO1 (centres undefined)	-0.35	0.87	-9.37	5.17	1.63	19.3

Compound	Inhibition (Staphylococcus aureus) [%]	Inhibition (Acinetobacter baumannii) [%]	Inhibition (Escherichia coli) [%]	Inhibition (Klebsiella pneumoniae) [%]	Inhibition (Candida albicans) [%]	Inhibition (Cryptococcus neoformans) [%]
COc1cc2c(cc1OC)C(=O)Cc1ccc3c(c1CN(C)CC2)OCO3	7.05	12.34	18.89	9.37	-0.52	-7.07
Cc1cc(O)c2cc(C(=O)c3ccccc3)ccc2n1	13.49	5.7	2.87	7.32	2.58	-7.43
CCOC(=O)c1cc2c(OC)c(OC)ccc2c2ncc(C#N)c(O)c12	2.33	4.98	-22.93	0.73	5.12	44.69
CN(C)S(=O)(=O)c1ccccc1N=C=S	19.33	5.01	10.9	5.89	4.38	-9.71
NC(=N\c1ccc(N)cc1)/C(N)=N/c1ccc(N)cc1	-1.65	-17.09	7.03	7.69	0.22	-12.28
O=C1NC(=O)N2CCSC2(Cc2ccccc2)N1 (centres undefined)	11.67	11.67	-4.61	17.33	4.4	-2.7
CC(C)(C(N)=O)c1ccccc1	17.59	-10.23	13.36	17.26	-1.04	-2.3
CCCCCCCC1(C)NC(=O)NC1=O (centres undefined)	7.54	3.29	6.05	5.77	0.59	-12.36
N#C/C(=C\c1ccc(C#N)cc1)C(=O)c1ccccc1	-10.06	-6.48	6.05	15.1	8.77	-10.85
Cc1nc(S)nc(O)c1Cc1c(O)ccc2ccccc12	-11.57	-9.92	5.55	6.39	20.9	-9.2
CC(C)(C)CC(C)(C)N1CN=C(S)NC1	14.76	8.83	1.22	6.38	1.25	-7.67
CSc1c(N(C)C)c(=O)c1=S	-5.31	-13.14	11.42	6.17	1.7	-16.36
CC(O)(c1ccccc1)C(c1ccccc1)C1CCCCN1 (centres undefined)	9.45	13.67	-4.2	13.38	7.26	-3.74
C=CCNC(=O)C1COc2ccccc2O1 (centres undefined)	-8.47	-14.67	0.51	7.35	1.99	-7.01
Cc1cc(=O)n2c3c(c4c(cc13)c(CN(C)C)cc(=O)n4C)OC2.Cl	-3.31	19.85	6.04	7.61	-0.27	-11
CCOC(=O)c1nn(C)c2[nH]c(=O)n(C)c(=O)c12	7.94	11.46	12.75	11.59	2.22	-11.62
C(COC1CC2CC1C1C2CC2OC21)OC1CC2CC1C1C2CC2OC21 (centres undefined)	7.31	15	5.47	11.14	-1.79	-10.71
CCOP(=O)(OCC)/C(C#N)=C/c1c[nH]c2ccccc12	16.69	9.53	-1.43	13.34	-0.38	-5.67
O=C(c1ccccc1)C1C(c2ccccc2)C1[N+](=O)[O-] (centres undefined)	0.24	5.31	-7.09	8.34	7.18	-2.68
Cc1ccc(/N=N/c2c(O)c3ccccc3[nH]c2=O)c(S(=O)(=O)N(C)C)c1	12.78	7.24	9.06	6.43	-0.31	-5.24
Oc1ccc2ccc3[nH]cnc3c2c1	14.46	-12.2	3.66	6.42	-0.74	-8.68
Nc1ccc(/N=N/c2ccccc2)c2ccccc12	1.47	-18.91	11.66	8.12	1.76	-16.64
O=C(O)C1CCC(=O)N1C(=O)OCc1ccccc1 (centres undefined)	2.22	-12.76	8.61	12.18	-1.6	-3.17
CCOC(=O)N1CCN(Cc2c(O)ccc3ccccc23)CC1	1.46	-8.59	8.73	12.37	3.24	-5.96
